Reference: PubChem BioAssay (EPA / NIEHS)
Several values for one entry are separate records, joined by “and”; a condition that tells them apart may be missing. Equal entries are not always repeated. Some structures have more than one record in an assay (separate samples or runs), and their calls can disagree. Activity calls are given as the source filed them. How the source made its calls: active means hit-call score of the fitted dose curve at least 0.9, where 1 is the maximum; inactive means score below 0.9.

Assay: ATG_AP_1_CIS: Attagene CIS-FACTORIAL HepG2 Assay for human Activator Protein 1 (AP-1) (AID 2282931)
Settings: HepG2 Attagene cis-factorial AP-1 reporter mRNA; actives raise or lower the signal
Method: ATG_CIS is a cell-based, multiplexed-readout assay that uses HepG2, a human liver cell line, with measurements taken at 24 hours after chemical dosing in a 24-well plate.ATG_AP_1_CIS is one of 52 assay component(s) measured or calculated from the ATG_CIS assay. It is designed to make measurements of mRNA induction, a form of inducible reporter, as detected with fluorescence intensity signals by Reverse transcription polymerase chain reaction (RT-PCR) and Capillary electrophoresis technology.Data from the assay component ATG_AP_1_CIS was analyzed into 1 assay endpoint. This assay endpoint, ATG_AP_1_CIS, was analyzed with bidirectional fitting relative to DMSO as the negative control and baseline of activity. Using a type of inducible reporter, measures of mRNA for gain or loss-of-signal activity can be used to understand the reporter gene at the transcription factor-level as they relate to the gene FOS and JUN. Furthermore, this assay endpoint can be referred to as a primary readout, because this assay has produced multiple assay endpoints where this one serves a reporter gene function. To generalize the intended target to other relatable targets, this assay endpoint is annotated to the dna binding intended target family, where the subfamily is basic leucine zipper.
Human liver HepG2 cells are transiently transfected with multiple reporter transcription units (MRTUs) in 6-well plates using FuGene 6 reagent (Roche; 3 ml FuGene/1 mg DNA). The MRTU constructs are regulated by a cis-regulating element (promoter). […] A major difference between the CIS and TRANS system is that in CIS activities of endogenous TFs are measured, whereas the TRANS assay evaluates changes in activities of exogenous, chimeric NR-Gal4 proteins. […] At the end of 24 hour incubation, total RNA was isolated using TriZol reagent (Invitrogen). The isolated RNA is then reverse-transcribed using oligo(dT) primer and Mo-MLV reverse transcriptase (Invitrogen) with DNAse I (Ambion) treatment for 30 min. The one-tenth of the produced cDNA was amplified by PCR using Taq DNA polymerase (Invitrogen) and two reporter sequence-specific primers. The PCR products were fluorescently labeled by primer extension with 6-arboxyfluorescein (6-FAM) 5'-labeled reporter sequence-specific primer (2 min at 95 C, 20 s at 68 C and 10 min at 72 C) and these products were digested with 5U of HpaI (New England Biolabs) for 2h at 37 C. The fragments were purified using Qiaquick PCR columns (Qiagen), analyzed on an ABI 3130xL genetic analyzer (Applied Biosystems) with peak positions identified by using a set of X-rhodamine (ROX)-labeled MapMarker1000 molecular weight standards (BioVentures). The raw capillary electrophoresis data was processed using Attagraph software (Attagene).

Row | SMILES | AC50 | outcome
1 | O=C(CCCN1CCC(O)(c2ccc(Cl)cc2)CC1)c1ccc(F)cc1 | 60.1 µM (active) | 
2 | CCCCCCCCCCCC[N+](C)(C)Cc1ccccc1 |  | inactive
3 | O=C(NO)c1ccccc1 | 26.5 µM (active) [middle of 4 runs] | 
4 | CCC(C)c1nccnc1OC (stereo not given) |  | inactive
5 | Cc1cncc(C)c1 |  | inactive
6 | CC(C)c1c(C(=O)Nc2ccccc2)c(-c2ccccc2)c(-c2ccc(F)cc2)n1CC[C@@H](O)C[C@@H](O)CC(=O)O |  | inactive
7 | Cn1sccc1=O |  | inactive
8 | O=P(O)(O)CCC(F)(F)C(F)(F)C(F)(F)C(F)(F)C(F)(F)C(F)(F)F |  | inactive
9 | CCOC(C)=O |  | inactive
10 | CCCCc1ccc2ccccc2c1S(=O)(=O)O |  | inactive
11 | c1cc2cccc3c4cccc5cccc(c(c1)c23)c54 |  | inactive
12 | CCCCCCOC(=O)c1ccc(O)cc1 | 50.4 µM (active) | 
13 | CCC(=O)C=Cc1ccc(OC)cc1 |  | inactive
14 | O=CC(F)(F)C(F)(F)C(F)(F)C(F)F |  | inactive
15 | O=S(=O)(O)c1ccc2cc(O)ccc2c1 |  | inactive
16 | CCc1cccc(CC)c1NC(=O)C(=O)O |  | inactive
17 | CCCCCCCCCCCC[N+](C)(C)CCCCCCCCCCCC |  | inactive
18 | COc1ccc(C#N)cc1 |  | inactive
19 | CC(=O)CC(C)C |  | inactive

Row | SMILES | AC50 | outcome
20 | CC(C)C=O | 61.2 µM (active) | inactive
21 | FC(F)(F)C1(F)C(F)(F)C(F)(F)C(F)(F)C(F)(C(F)(F)F)C1(F)F (stereo not given) |  | inactive
22 | O=C1OC(=O)C(F)(F)C1(F)F |  | inactive
23 | COC(=O)C(F)(F)C(F)(F)C(F)(F)F |  | inactive
24 | C=CC(C)(CCC=C(C)C)OC(C)=O (stereo not given) |  | inactive
25 | CC1COCc2cc3c(cc21)C(C)(C)C(C)C3(C)C (stereo not given) | 79.4 µM (active) | 
26 | N=C(N)c1ccc(OCCCCCOc2ccc(C(=N)N)cc2)cc1 | 0.813 µM (active) | 
27 | C=COC(=O)C(C)(C)CCCCCC |  | inactive
28 | O=C1c2ccccc2C(=O)c2c(O)c(O)cc(O)c21 | 19.8 µM (active) | 
29 | CCCCCCCCCCCCCC[n+]1ccccc1 | 0.252 µM (active) | 
30 | FC(F)(F)N1C(F)(F)C(F)(F)OC(F)(F)C1(F)F |  | inactive
31 | COc1ccccc1NC(=O)c1cc2ccccc2cc1O |  | inactive
32 | C[N+](C)(CCCNS(=O)(=O)CCC(F)(F)C(F)(F)C(F)(F)C(F)(F)C(F)(F)C(F)(F)F)CC(=O)[O-] | 0.00657 µM (active) | 
33 | C=C(c1ccc(C(=O)O)cc1)c1cc2c(cc1C)C(C)(C)CCC2(C)C | 11.4 µM (active) | inactive
34 | CCCCC(CC)C(=O)OCCOCCOCCOCCOC(=O)C(CC)CCCC (stereo not given) |  | inactive
35 | CCCCCCCCCCCC(=O)O | 117 µM (active) and 60 µM (active) | 
36 | CCC1CO1 (stereo not given) |  | inactive
37 | Cc1ccc(C(=O)c2ccccc2)cc1 |  | inactive
38 | Nc1cc(Cl)c(-c2cc(Cl)c(N)cc2Cl)cc1Cl | 3.81 µM (active) | 
